# Results reported in the supplement of paper PMC9023506.
# Where a name gives a salt, the structure may show the parent alone.
# Tested on: Danio rerio larvae (5 dpf)
# Assay: optomotor response to green moving lines, difference vs DMSO (percentage points (treated minus DMSO)); higher = more of the behaviour than the DMSO vehicle control
# Conditions: 10 µM; exposure time: 3 h pre-incubation + 3 h imaging
# Description: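 5-dpf wild-type zebrafish larvae were imaged in 96-well plates. They were treated with 190 Tocris FDA-approved drugs at 10 µM (1 µl/ml DMSO) for 3 h before and 3 h during imaging at 28.5 °C, 48 larvae per drug. Automated image analysis gave % time moving and optomotor responses. Values are drug group mean minus DMSO vehicle mean (n=844), in percentage points, for 10 behaviours.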
row,Structure (SMILES),optomotor response to green moving lines
1,CCCc1nc2c(C)cc(-c3nc4ccccc4n3C)cc2n1Cc1ccc(-c2ccccc2C(=O)O)cc1 [Telmisartan],-3.99
2,CC(=O)S[C@@H]1CC2=CC(=O)CC[C@]2(C)[C@H]2CC[C@@]3(C)[C@@H](CC[C@@]34CCC(=O)O4)[C@H]12 [Spironolactone],3.9
3,NS(=O)(=O)c1cc2c(cc1Cl)NC(C1CC3C=CC1C3)NS2(=O)=O (stereo not given) [Cyclothiazide],0.907
4,CCOc1ccccc1OCCN[C@H](C)Cc1ccc(OC)c(S(N)(=O)=O)c1 [Tamsulosin hydrochloride],-11.6
5,Cc1ccc(NC(=O)c2ccc(CN3CCN(C)CC3)cc2)cc1Nc1nccc(-c2cccnc2)n1 [Imatinib mesylate],-13.4
6,NS(=O)(=O)Cc1noc2ccccc12 [Zonisamide],8.43
7,Cn1cnc([N+](=O)[O-])c1Sc1ncnc2[nH]cnc12 [Azathioprine],-1.06
8,Cc1cccc(CN2CCN(C(c3ccccc3)c3ccc(Cl)cc3)CC2)c1 (stereo not given) [Meclizine dihydrochloride],-8.55
9,COCCCOc1cc(C[C@@H](C[C@H](N)[C@@H](O)C[C@H](C(=O)NCC(C)(C)C(N)=O)C(C)C)C(C)C)ccc1OC [Aliskiren hemifumarate],-4.53
10,COC(=O)C1=C(C)NC(C)=C(C(=O)OC(C)C)C1c1cccc2nonc12 (stereo not given) [Isradipine],-1.42
11,CC1=Nc2ccc(Cl)cc2S(=O)(=O)N1 [Diazoxide],7.27
12,CCCCC(=O)N(Cc1ccc(-c2ccccc2-c2nnn[nH]2)cc1)[C@H](C(=O)O)C(C)C [Valsartan],4.22
13,CC(=O)Oc1cc2c(s1)CCN(C(C(=O)C1CC1)c1ccccc1F)C2 (stereo not given) [Prasugrel],-2.39
14,COc1c(C)c2c(c(O)c1C/C=C(\C)CCC(=O)O)C(=O)OC2 [Mycophenolic acid],-1.15
15,CC(C)(C(=O)O)c1ccc(C(O)CCCN2CCC(C(O)(c3ccccc3)c3ccccc3)CC2)cc1 (stereo not given) [Fexofenadine hydrochloride],3.69
16,NS(=O)(=O)c1cc(C(=O)O)c(NCc2ccco2)cc1Cl [Furosemide],-6.99
17,CN/C(=N\CCSCc1nc[nH]c1C)NC#N [Cimetidine],5.06
18,O=C1CCc2cc(OCCCCc3nnnn3C3CCCCC3)ccc2N1 [Cilostazol],3.44
19,OCCN1C[C@H](O)[C@@H](O)[C@H](O)[C@H]1CO [Miglitol],2.58
20,Cc1cn([C@H]2C=C[C@@H](CO)O2)c(=O)[nH]c1=O [Stavudine],1.24

row,Structure (SMILES),optomotor response to green moving lines
1,OC(c1cc(C(F)(F)F)nc2c(C(F)(F)F)cccc12)C1CCCCN1 (stereo not given) [Mefloquine hydrochloride],-0.307
2,COc1cc2nc(N3CCN(C(=O)C4COc5ccccc5O4)CC3)nc(N)c2cc1OC (stereo not given) [Doxazosin mesylate],-8.3
3,CC(C)[C@H]1CC[C@H](C(=O)N[C@H](Cc2ccccc2)C(=O)O)CC1 [Nateglinide],4.02
4,CC(CCc1ccc(O)cc1)NCCc1ccc(O)c(O)c1 (stereo not given) [Dobutamine hydrochloride],4.26
5,O=C1CCc2ccc(OCCCCN3CCN(c4cccc(Cl)c4Cl)CC3)cc2N1 [Aripiprazole],-2.87
6,C[C@H]1C[C@@H]2[C@H]([C@@H](O)C[C@@]3(C)[C@H]2CC[C@]3(O)C(=O)CO)[C@@]2(C)C=CC(=O)C=C12 [Methylprednisolone],5.3
7,OCCOCCN1CCN(C2=Nc3ccccc3Sc3ccccc32)CC1 [Quetiapine hemifumarate],10.3
8,COc1cccc2c1C(=O)c1c(O)c3c(c(O)c1C2=O)C[C@@](O)(C(=O)CO)C[C@@H]3O[C@H]1C[C@H](N)[C@H](O)[C@H](C)O1 [Doxorubicin hydrochloride],-8.47
9,CN(CCOc1ccc(NS(C)(=O)=O)cc1)CCc1ccc(NS(C)(=O)=O)cc1 [Dofetilide],0.112
10,CN(C)CC/C=C1/c2ccccc2COc2ccc(CC(=O)O)cc21 [Olopatadine hydrochloride],5.77
11,CC#C[C@]1(O)CC[C@H]2[C@@H]3CCC4=CC(=O)CCC4=C3[C@@H](c3ccc(N(C)C)cc3)C[C@@]21C [Mifepristone],11
12,CCC(=O)O[C@]1(C(=O)SCF)[C@H](C)C[C@H]2[C@@H]3C[C@H](F)C4=CC(=O)C=C[C@]4(C)[C@@]3(F)[C@@H](O)C[C@@]21C [Fluticasone propionate],2.35
13,CC(C)c1ccc2oc3nc(N)c(C(=O)O)cc3c(=O)c2c1 [Amlexanox],-0.74
14,CCOC(=O)C1=C(COCCN)NC(C)=C(C(=O)OC)C1c1ccccc1Cl (stereo not given) [Amlodipine besylate],-4.86
15,CCOc1cc(CC(=O)N[C@@H](CC(C)C)c2ccccc2N2CCCCC2)ccc1C(=O)O [Repaglinide],4.27
16,C#C[C@]1(O)CC[C@H]2[C@@H]3CCC4=CC(=O)CC[C@@H]4[C@H]3CC[C@@]21CC [Levonorgestrel],5.26
17,CCOc1nc2cccc(C(=O)O)c2n1Cc1ccc(-c2ccccc2-c2nnn[nH]2)cc1 [Candesartan],0.689
18,CN(C)CCc1c[nH]c2ccc(C[C@H]3COC(=O)N3)cc12 [Zolmitriptan],6.88
19,COc1ccccc1OCCNCC(O)COc1cccc2[nH]c3ccccc3c12 (stereo not given) [Carvedilol],-14.2
20,Cc1c(-c2ccc(O)cc2)n(Cc2ccc(OCCN3CCCCCC3)cc2)c2ccc(O)cc12 [Bazedoxifene acetate],-2.2
